Results published in PubChem BioAssay AID652048 (National Center for Advancing Translational Sciences (NCATS), 2013).
“And” between values parts separate entries of the source, which are not always exact repeats. Identical values can stand only once. Hit rate of the full screen: of about 410,000 compounds, about 2,400 (0.59%) were called active. This excerpt belongs to a sample that is enriched for actives. Unmarked numbers belong to inactive results. No stated cut-off is given here; in the data, active means max activation above about 30%; inactive means the rest.

Molecular target: D(3) dopamine receptor (Homo sapiens) (UniProt P35462)
Sequence (P35462 whole entry, looked up): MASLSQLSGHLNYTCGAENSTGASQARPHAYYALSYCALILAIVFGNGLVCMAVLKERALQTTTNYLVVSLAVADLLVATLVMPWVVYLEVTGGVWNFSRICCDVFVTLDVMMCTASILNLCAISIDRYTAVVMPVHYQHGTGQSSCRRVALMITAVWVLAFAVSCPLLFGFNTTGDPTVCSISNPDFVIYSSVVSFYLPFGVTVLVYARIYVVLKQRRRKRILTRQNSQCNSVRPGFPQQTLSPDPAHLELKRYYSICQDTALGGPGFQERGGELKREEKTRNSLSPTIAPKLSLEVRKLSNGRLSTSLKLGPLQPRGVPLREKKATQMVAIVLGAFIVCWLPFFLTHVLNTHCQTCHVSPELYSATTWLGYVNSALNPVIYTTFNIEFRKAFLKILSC
Experiment: qHTS of D3 Dopamine Receptor Agonist: qHTS; further: 0% is about no effect
Conditions: D3R DiscoveRx beta-arrestin cells, luminescence, 90 min; stronger effect = higher value
Text: D3 DARs represent a very important target for the treatment of several neuropsychiatric disorders. Indeed, one of the most promising therapeutic applications for the D3 DAR is in the area of addiction and related disorders. […] These findings have been observed with a number of addictive substances including cocaine, amphetamine, nicotine, and alcohol. […] Antagonism of the D3 DAR may also be therapeutic in the treatment of schizophrenia or psychosis. […] Since the D3 DAR is expressed in areas of the CNS associated with the control of mood and emotion, it has been hypothesized that selective antagonism of the D3 DAR may be effective in treating psychosis without inducing the motor side effects typically seen with D2 DAR antagonists.
This part of the project aims to discover novel agonist.
NIH Chemical Genomics Center [NCGC]
NIH Molecular Libraries Probe Centers Network [MLPCN]
Assay Submitter (PI): David Sibley, NINDS
Freshly passaged cells are plated in 1536 well white, solid bottom plates at a density of 1500 cells/well in 3microl of complete media. After an overnight incubation at 37 degrees C in 5% CO2, cells are loaded with 23nl of test compound from the compound library (as well as dopamine controls) using a 1536 pintool and incubated at 37 degrees C for 90 minutes. Two microliters of DiscoveRx reagent is then added to all cells, and they are incubated for an additional 30 - 60 minutes at room temperature. Following incubation, luminescence is measured on a ViewLux CCD-based luminometer reader using a 20 sec exposure time.

| SMILES | max activation |
| --- | --- |
| O=P1(N(CCCl)CCCl)NC(OO)CCO1 (stereo not given) | 1.75% |
| O=S(=O)(O)C(F)(F)C(F)(F)C(F)(F)C(F)(F)F | -6.51% |
| O=C1C[C@@H]2OCC=C3CN4CC[C@]56c7ccccc7N1[C@H]5[C@H]2[C@H]3C[C@H]46 (tested in a mixture with another compound) | 11.4% and 8.18% |
| CCCCC1C(=O)NC(=O)N(C2CCCCC2)C1=O (stereo not given) | -3.28% |
| COc1cc(C[C@H](C)N)c(OC)cc1Br | -14.5% |
| COC1C(O)C(C)OC(OC2CCC3(C=O)C(CCC4C3CCC3(C)C(C5=CC(=O)OC5)CCC43O)C2)C1O (stereo not given) | 1.37% |
| C#C[C@]1(OC(=O)CCCCCC)CC[C@H]2[C@@H]3CCC4=CC(=O)CC[C@@H]4[C@H]3CC[C@@]21C | 26.4% |
| C[C@]12CC[C@H](O)C[C@H]1CC[C@@H]1C2CC[C@]2(C)[C@@H](C3=CC(=O)OC3)[C@@H](O)C[C@]12O (stereo not given in full) | 51.5% (active) |
| COC12CC[C@@]3(C[C@@H]1C(C)(O)C(C)(C)C)[C@H]1Cc4ccc(O)c5c4[C@@]3(CCN1CC1CC1)[C@H]2O5 (stereo not given in full) | 6.77% |
| O=c1[nH]c(CN2CC=C(c3ccccc3)CC2)nc2scc(-c3cccs3)c12 | 53.9% (active) |
